Measurements published in PubChem BioAssay AID1259343 (VanderVen Lab, College of Veterinary Medicine, Cornell …, 2017).
Hit rate of the full screen: of about 6,200 compounds, about 2,900 (47%) were called active. So high a share suggests a set chosen from earlier hits. Some of the results follow. A number with no mark means an inactive call. No stated cut-off is given here; in the data, active means inhibition above about 50%; inactive means the rest.

Test: Mycobacterium tuberculosis growth inhibition, primary screen (AID 1259343)
Conditions: inhibition: at 10 µM, active compounds read high; outcome: 10 uM

Row | SMILES | inhibition
1 | CC(=O)Nc1nc(-c2ccc(C)cc2)c(-c2ccccc2)s1 | 86% (active)
2 | CC1CCN(c2nnc(C(=O)Nc3ccccc3)c3ccccc23)CC1 | 24.6%
3 | O=S(=O)(Nc1ccc(F)c(F)c1)c1cc(Cl)ccc1Cl | 95.3% (active)
4 | O=C(O)CCc1ncc(-c2ccc(Cl)cc2)o1 | 90.3% (active)
5 | Cc1ccccc1CN1CCN(c2ccc(S(=O)(=O)C(F)F)cc2)CC1 | 27.6%
6 | Nc1cccc2c([N+](=O)[O-])cccc12 | 8.31%
7 | Cc1cc(C)cc(CN2CCC(CCc3ccc(C(F)(F)F)cc3)CC2)c1 | -22.4%
8 | CCCc1sc(C(=O)Nc2nccs2)cc1CC | 80.5% (active)
9 | CC1CCC(C(C)C)C(OC(=O)Cn2c(-c3ccccc3)[n+](C)c3ccccc32)C1 (configuration not stated) | 36.3%
10 | CC(C)(C)c1ccc(-c2n[nH]c(=S)o2)cc1 | 25.8%
11 | CCc1c(C)nc(-n2nc(C)cc2NC(=O)c2ccc(OC)cc2OC)[nH]c1=O | -4.11%
12 | O=C(NNC(=O)C12CC3CC(CC(C3)C1)C2)c1sccc1-n1cccc1 | 61.1% (active)
13 | O=c1cc(CSc2nc3ncc(Cl)cc3[nH]2)nc2ccc(Br)cn12 | 101% (active)
14 | O=C(Nc1ccc(Cl)cc1)N1CCC1c1ccccc1F (configuration not stated) | -6.67%
15 | CCCC(C)NC(=O)CSc1nnc(Nc2ccc(CC)cc2)s1 (configuration not stated) | 84.9% (active)
16 | Cc1ccc(CSc2nc(CC(=O)NC(C)C)cs2)cc1 | 69.6% (active)
17 | CCCc1cc(=O)[nH]c(-n2nc(C)cc2NC(=O)c2cccs2)n1 | 100% (active)
18 | O=C(Nc1ccc([N+](=O)[O-])cc1)c1ccc(Br)s1 | 91.6% (active)
19 | C=C(C)COc1cccc(C(=O)NCc2noc(C3CCCC3)n2)c1 | 38.4%
20 | c1ccc2c(c1)[I+]c1ccccc1-2 | 101% (active)
21 | CC1Cc2cc(-c3cc(CC(=O)NCc4cccnc4)no3)ccc2O1 (configuration not stated) | 37.3%
22 | O=[N+]([O-])c1ccc(Sc2ccc([N+](=O)[O-])cc2)cc1 | 57.3% (active)

Row | SMILES | inhibition
23 | COc1ccc(OCCCCOc2ccccc2[N+](=O)[O-])cc1 | 76.2% (active)
24 | Cc1cccc(-n2cc(CN3CCN(C(=O)c4ccco4)CC3)c(-c3cccc(F)c3)n2)c1 | 24.8%
25 | CCCCc1ccc(NC(=O)CSc2n[nH]c(=O)c3cc(-c4ccco4)nn23)cc1 | 98.1% (active)
26 | Nc1c(C(=O)c2ccc(Br)s2)oc2ccccc12 | 43.5%
27 | CCN(CC)c1ccc(CN(C)S(=O)(=O)c2ccc(F)cc2)cc1 | 33.5%
28 | Cc1ccc(C2(CCN)CCOC(C(C)C)C2)cc1 (configuration not stated) | 80.7% (active)
29 | CN(C)c1ccc(C=NNC2=Nc3cccc4cccc2c34)cc1 | 18.6%
30 | OCC#CCSc1nnc(-c2ccccc2Br)o1 | 99.2% (active)
31 | COc1ccc(Cl)c2sc(N(CCCN(C)C)C(=O)Cc3ccccc3)nc12 | 69.2% (active)
32 | COc1ccc2c([N+](=O)[O-])c(-n3nnc4ccccc43)[nH]c2c1 | -24.2%
33 | CCN1CCN(c2c(CN(C(=O)Nc3ccc(SC)cc3)C(C)C)c(C)nn2-c2cccc(F)c2)CC1 | 74.4% (active)
34 | CC(C)CC1=NN(C(=O)c2cccc(Br)c2)C(O)(C(F)(F)F)C1 (configuration not stated) | 23%
35 | Cc1ccc(-c2nc(COC(=O)c3cc(Cl)c[nH]3)cs2)cc1 | 34.1%
36 | O=C(c1ccc(Oc2ccccc2)cc1)C1CCCN(C(=O)c2ccc3nccnc3c2)C1 (configuration not stated) | 56% (active)
37 | Nc1cc(S(=O)(=O)N2CCCCC2)ccc1Oc1ccc(Cl)cc1 | 16.6%
38 | COCCNC(=O)c1cc(-c2ccc(Cl)cc2)on1 | 60% (active)
39 | COCCCNc1ccc2c(-c3ccccc3F)noc2n1 | 76.1% (active)
40 | N#Cc1ccc(CON=Cc2ccc(OC(F)F)cc2)cc1 | -4.56%
41 | Clc1cccc(-c2csc(NC3CC3)n2)c1 | 44.2%
42 | c1ccc(CCc2noc(CN3CCN(c4nc5ccccc5s4)CC3)n2)cc1 | 89.5% (active)
43 | O=C(CN1CCc2ccccc2C1)Nc1nc(-c2cc3ccccc3o2)cs1 | 5.08%
44 | CC(=NNS(=O)(=O)c1ccc(Br)cc1)c1ccc(Cl)s1 | 29.9%

Row | SMILES | inhibition
45 | Clc1ccc2nc(Cl)c3nnnn3c2c1 | 102% (active)
46 | Cc1cccc(C(=O)Nc2cc(C3CC3)nn2-c2nc(C)cc(=O)[nH]2)c1 | 100% (active)
47 | Cn1c(=O)c([N+](=O)[O-])c(N2CCN(CCOc3ccc(Cl)cc3)CC2)c2ccccc21 | 38.3%
48 | Cc1nc2c(-c3ccccc3)c[nH]n2c(=O)c1C | 23.2%
49 | Fc1ccc(CN2CCN(c3cc(Oc4ccc(F)cc4Cl)ncn3)CC2)cc1 | 39.7%
50 | CN(Cc1ccc(Br)s1)Cn1ncc2c([nH]c3ccccc32)c1=O | -13.5%
51 | Cc1cc(C2=NNC(=NCC3CCCO3)SC2)c(C)n1Cc1cccs1 (configuration not stated) | 23.6%
52 | CCN(Cc1cccc(C(N)=O)c1)c1ccccc1C | 27.3%
53 | COCC(C)Nc1ncnc2c1c(-c1ccccc1)cn2-c1ccc(F)cc1 (configuration not stated) | 72.1% (active)
54 | COc1ccc(NC(=O)CSc2nc(CC(=O)NCCC3=CCCCC3)cs2)cc1 | 86.3% (active)
55 | CC(NC(=O)c1ccc(Oc2ccccc2)cc1)C1CCCO1 (configuration not stated) | 92.8% (active)
56 | COCCN=c1scc(-c2ccc(OC(F)F)cc2)n1N=Cc1ccc(OC)cc1 | 63.2% (active)
57 | CC(C)C1Oc2ccccc2C2CC(c3ccccc3)=NN21 (configuration not stated) | 63.4% (active)
58 | COc1cccc2c1OC(c1ccccn1)N1N=C(c3ccccc3)CC21 (configuration not stated) | -22.4%
59 | Cn1c(SCC(N)=O)nc2scc(-c3ccc(F)cc3)c2c1=O | 66.5% (active)
60 | CC(C)c1ccc(C#N)c(SC2CC(=O)N(c3ccc(Br)cc3)C2=O)n1 (configuration not stated) | 10.7%
61 | Cc1occc1C(=O)Nc1cc(Cl)ccc1C(=O)O | 62.5% (active)
62 | CC(C)(CC(=O)O)CC(=O)N1CCC2(CC1)OCc1cc(-c3ccc(C(F)(F)F)cc3)ccc1O2 | 58% (active)
63 | CC(C)Cc1ccc(C(C)NC(=O)Cn2ccsc2=O)cc1 (configuration not stated) | 92.5% (active)
64 | CC(=O)Oc1cccc2c1C(=O)c1c(OC(C)=O)cc(C(=O)O)cc1C2=O | 77.5% (active)
65 | c1csc(CCNc2ncnc3sc4c(c23)CCC4)c1 | -1.33%
66 | CCOc1ccc(OCCCOc2ccc(Cl)c(C)c2)cc1 | 44.9%

Row | SMILES | inhibition
67 | N#CCSc1nc2c(c(C3CC=CCC3)c1C#N)CCC2 (configuration not stated) | 66.1% (active)
68 | CCOC(=O)c1c(CC(C)C)csc1NC=C(C#N)C#N | 100% (active)
69 | CCOC1=CC(=O)N(Cc2ccccc2)C1 | 48.1%
70 | N#Cc1c(NC(=O)c2ccco2)sc2c1CCCCC2 | -3.03%
71 | O=S(=O)(Nc1cc(Cl)ccc1O)c1cc(Br)ccc1Br | 105% (active)
72 | N#CSc1ccc(N)c(Cl)c1 | 94.6% (active)
73 | O=S(=O)(Nc1ccc(F)cc1F)c1ccc(Cl)cc1F | -21.9%
74 | Cc1ccc(-c2nnc(SCC(=O)NC3CC3)o2)cc1 | -24.4%
75 | Cc1sc(NC2CCCC2)nc1-c1ccc(F)c(F)c1 | 34.8%
76 | CCc1cc(=O)[nH]c(-n2nc(C)cc2NC(=O)c2cccs2)n1 | -29.6%
77 | O=C(Nc1ccc(C(F)(F)F)cc1Cl)c1cc([N+](=O)[O-])[nH]n1 | 102% (active)
78 | COC(=O)c1ccc(NC(=O)N2CCCC(C(=O)c3sccc3C)C2)cc1 (configuration not stated) | -5.44%
79 | O=C1OCC(CO)(CO)N=C1NNc1ccc([N+](=O)[O-])cc1 | -25.1%
80 | O=C1OCC(CO)(CO)N=C1NNc1ccc(Cl)c(Cl)c1 | 87.5% (active)
81 | O=S(=O)(Nc1ccccc1Br)c1ccc(Br)s1 | 83.3% (active)
82 | CC(C)Cc1cc(C(=O)N2C[C@@H]3[C@H](C2)[C@H]2CC[C@@H]3O2)on1 | 83.1% (active)
83 | S=c1nc(NC2CC2)c2ccccc2[nH]1 | 85.5% (active)
84 | COCCNC(=S)NN=Cc1cccs1 | 38.1%
85 | Cc1ccccc1-c1ncc(CN2CCCC2c2nonc2C)s1 (configuration not stated) | 27.5%
86 | O=C(O)c1cncnc1/C=C/c1ccccc1Br | 3.04%
87 | CCOc1ccc(N=C(Nc2ccc(OCC)cc2)SC)cc1 | -1.39%
88 | Nc1ccc(Oc2cc(N)cc(Oc3ccccc3)c2)cc1 | -36.6%

Row | SMILES | inhibition
89 | Cc1ccccc1C1(O)CCN(C(=O)CCC2CCCC2)C1 (configuration not stated) | 68% (active)
90 | Cc1ccc(C(=O)N2CCCC(CCc3ccc(F)c(F)c3)C2)cc1O (configuration not stated) | 7.31%
91 | Cc1ccc(Oc2ncccc2CNc2ncccn2)c(F)c1F | 23.9%
92 | CCOc1ccc(C(=O)Nc2cc(-c3cccs3)nn2-c2nc(C)cc(=O)[nH]2)cc1 | 93.9% (active)
93 | NC(Cc1ccc(C(F)(F)F)cc1)c1csc(Nc2cc(Oc3ccccc3)ncn2)n1 (configuration not stated) | 59.6% (active)
94 | O=S1(=O)CCN2N=C(SCc3ccc(Cl)cc3)SC2=N1 | 2.87%
95 | CCOc1ccc(N2CC(C#N)=C3c4cc(OC)c(OC)cc4CCN3C2)cc1 | 94.9% (active)
96 | Nc1nnc(SCc2ccc(Br)cc2F)s1 | 28.8%
97 | CN(C)c1ccc(-c2nc(-c3cc4c5c(c3)CC(=O)N5CCC4)cs2)cc1 | -34.5%
98 | CN1CCN(C(c2ccc(Cl)cc2)c2cc(Cl)c3cccnc3c2O)CC1 (configuration not stated) | 90.6% (active)
99 | COc1cc(C(=O)N2CCOC(COc3ccc(C)cc3)C2)cc(Cl)n1 (configuration not stated) | 29.3%
100 | CCOC(C)c1nc(CN2CCc3cc(Br)ccc32)cs1 (configuration not stated) | 28.4%
101 | FC(F)(F)CCc1ccnc(N[C@@H]2C[C@H]2c2ccccc2)n1 | 30.5%
102 | C=CCn1nnc(NC(=O)c2ccc(OCC(C)C)cc2)n1 | 30.5%
103 | Nc1ncc(CN2CCCC(C(=O)Nc3ccc(-c4ccco4)cc3)C2)cn1 (configuration not stated) | inactive
104 | COc1ccc(O)c(C=Nn2c(C)csc2=NC(C)C)c1 | 34%
105 | CCCOc1ccc(Cc2nn[nH]n2)cc1 | 34.6%
106 | COc1cc(C2=NC(=CC3=Cc4ccccc4OC3)C(=O)O2)cc(OC)c1OC | inactive
107 | O=S(=O)(Nc1cnc(-c2ccccc2)nc1)c1ccc(F)c(F)c1 | 58.3% (active)
